# Laboratory results published in PubChem BioAssay (EPA / NIEHS).
# Inconclusive results are not listed. Some compounds were tested as several samples or in several runs, with calls that do not always agree. The source made the active and inactive calls. The calls were made as follows, unless noted: active = hit-call score of the fitted dose curve at least 0.9, where 1 is the maximum; inactive = score below 0.9.
# Legend:
# [1] = read-out: succinate dehydrogenase complex iron sulfur subunit B (SDHB), SDHB (gene 6390); experiment: LTEA_HepaRG_SDHB: Life Technologies and Expression Analysis (LTEA) Assay for succinate dehydrogenase complex iron sulfur subunit B (SDHB) using HepaRG (AID 2283528); details: mRNA level, 48 h; actives raise or lower the signal
# In short: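 A human HepaRG culture in serum-free induction medium received test chemicals for 48 h over an eight-point range capped at 100 uM. SDHB expression change was quantified by qRT-PCR.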
# [2] = read-out: solute carrier (SLCO1B1), SLCO1B1 (gene 10599); experiment: LTEA_HepaRG_SLCO1B1: Life Technologies and Expression Analysis (LTEA) Assay for solute carrier (SLCO1B1) using HepaRG (AID 2283530); details: mRNA level, 48 h; actives raise or lower the signal
# In short: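 Human HepaRG cultures treated for 48 h with an eight-concentration half-log series topping at 100 uM; SLCO1B1 measured by qRT-PCR and fitted bidirectionally relative to DMSO.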
# [3] = read-out: sulfotransferase 2A1 (SULT2A1), SULT2A1 (gene 6822); experiment: LTEA_HepaRG_SULT2A1: Life Technologies and Expression Analysis (LTEA) Assay for sulfotransferase 2A1 (SULT2A1) using HepaRG (AID 2283531); details: mRNA level, 48 h; actives raise or lower the signal
# In short: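 Gene-expression endpoint in a human liver cell line: SULT2A1 mRNA change after 48 h chemical treatment, curves fitted in both directions relative to 0.5% DMSO vehicle. Concentrations spanned eight half-log steps from 100 uM.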
# [4] = read-out: Transforming Growth Factor (TGFA), TGFA (gene 7039); experiment: LTEA_HepaRG_TGFA: Life Technologies and Expression Analysis (LTEA) Assay for Transforming Growth Factor (TGFA) using HepaRG (AID 2283532); details: mRNA level, 48 h; actives raise or lower the signal
# In short: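 qRT-PCR read-out of TGFA transcript, normalized to three housekeeping genes, fitted bidirectionally against 0.5% DMSO baseline. Human HepaRG cultures received chemicals for 48 h at eight half-log concentrations, top 100 uM.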
# [5] = read-out: TIMP1, TIMP1 (gene 7076); experiment: LTEA_HepaRG_TIMP1: Life Technologies and Expression Analysis (LTEA) Assay for TIMP1 using HepaRG (AID 2283534); details: mRNA level, 48 h; actives raise or lower the signal
# In short: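 TIMP1 induction or repression in HepaRG cells after 48 h chemical exposure (eight concentrations, highest 100 uM), assessed by normalized qRT-PCR with bidirectional fitting to DMSO controls.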
# [6] = read-out: Tumor necrosis factor receptor 1 (TNFRSF1A), TNFRSF1A (gene 7132); experiment: LTEA_HepaRG_TNFRSF1A: Life Technologies and Expression Analysis (LTEA) Assay for Tumor necrosis factor receptor 1 (TNFRSF1A) using HepaRG (AID 2283535); details: mRNA level, 48 h; actives raise or lower the signal
# In short: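 Assay uses 48 h chemical treatment of differentiated HepaRG monolayers, tested in duplicate at eight concentrations from 100 uM downward in 0.5% DMSO. mRNA is normalized to ACTB, GAPDH and POLR2A, with induction or suppression fitted relative to vehicle.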
# [7] = read-out: Thyroid Hormone Responsive (THRSP), THRSP (gene 7069); experiment: LTEA_HepaRG_THRSP: Life Technologies and Expression Analysis (LTEA) Assay for Thyroid Hormone Responsive (THRSP) using HepaRG (AID 2283536); details: mRNA level, 48 h; actives raise or lower the signal
# In short: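 qRT-PCR read-out (Fluidigm TaqMan), housekeeping-normalized (ACTB/GAPDH/POLR2A). HepaRG, 48 h chemical exposure, 8-pt half-log series from 100 uM in 0.5% DMSO, duplicates. Bidirectional curve fit vs 0.5% DMSO baseline.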
# [8] = read-out: Cellular tumor antigen p53 (Homo sapiens) (UniProt P04637); experiment: LTEA_HepaRG_TP53: Life Technologies and Expression Analysis (LTEA) Assay for Tumor Protein P53 (TP53) using HepaRG (AID 2283537); details: mRNA level, 48 h; actives raise or lower the signal
# In short: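 Gain or loss of TP53 mRNA signal is scored relative to 0.5% DMSO after 48 h chemical treatment of HepaRG liver cells, tested in duplicate at eight half-log concentrations up to 100 uM.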
# [9] = read-out: UDP glucuronosyltransferase (UGT1A1), UGT1A1 (gene 54658); experiment: LTEA_HepaRG_UGT1A1: Life Technologies and Expression Analysis (LTEA) Assay for UDP glucuronosyltransferase (UGT1A1) using HepaRG (AID 2283538); details: mRNA level, 48 h; actives raise or lower the signal
# In short: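 mRNA induction or loss of UGT1A1, by TaqMan qRT-PCR, in duplicate HepaRG wells after 48 h exposure to half-log dilutions topping at 100 uM; DMSO (0.5%) served as baseline.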
# [10] = read-out: UDP glucuronosyltransferase (UGT1A6), UGT1A6 (gene 54578); experiment: LTEA_HepaRG_UGT1A6: Life Technologies and Expression Analysis (LTEA) Assay for UDP glucuronosyltransferase (UGT1A6) using HepaRG (AID 2283539); details: mRNA level, 48 h; actives raise or lower the signal
# In short: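 Measures mRNA change in HepaRG hepatic cells exposed 48 h to chemicals (eight-point, maximum 100 uM, 0.5% DMSO vehicle) in serum-free induction medium. Expression normalized to endogenous controls; DMSO served as negative control and baseline.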
# [11] = read-out: X-box binding protein 1 (XBP1), XBP1 (gene 7494); experiment: LTEA_HepaRG_XBP1: Life Technologies and Expression Analysis (LTEA) Assay for X-box binding protein 1 (XBP1) using HepaRG (AID 2283540); details: mRNA level, 48 h; actives raise or lower the signal
# In short: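 Eight concentrations (half-log, highest 100 uM, 0.5% DMSO) tested in duplicate on HepaRG cells over 48 h in serum-free induction medium; qRT-PCR of XBP1 normalised to ACTB, GAPDH, POLR2A.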
# [12] = LTEA_HepaRG_LDH_cytotoxicity: Cytotoxicity Assessment in the Life Technologies and Expression Analysis (LTEA) Assay (AID 2283563; active = hit-call score of the fitted dose curve at least 0.9, where 1 is the maximum)
# In short: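 Spent-medium LDH after 48 h chemical exposure of HepaRG cells in serum-free induction medium; eight concentrations, half-log dilutions from 100 uM, duplicate wells, fitted upward relative to 0.5% DMSO.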
# [13] = TOX21_p53_BLA_p2_viability: Viability Assessment in the Tox21 HCT-116 p53 Agonism Beta-lactamase Assay, Phase 2 (AID 2283591; active = hit-call score of the fitted dose curve at least 0.9, where 1 is the maximum;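 also: compound exposure lasted 16 h at 37 °C; actives lower the ATP signal meaning cytotoxicity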)
# In short: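 HCT116 p53-bla cells, 4000/well, dosed after 5 h plating (217-fold dilution of DMSO stocks) and incubated 16 h at 37C. Viability taken as cellular ATP by CellTiter-Glo luminescence after 30 min RT; signal loss marks cytotoxicity.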
# [14] = biological target: Cellular tumor antigen p53 (Homo sapiens) (UniProt P04637); experiment: TOX21_p53_BLA_p2_ratio: Tox21 HCT-116 p53 Agonism Beta-lactamase Assay, Ratio, Phase 2 (AID 2283592; active = hit-call score of the fitted dose curve at least 0.9, where 1 is the maximum)
# In short: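 DMSO-normalized, positive-direction endpoint derived from the 460 nm/530 nm FRET ratio in HCT116 p53 beta-lactamase reporter cells exposed 16 h at 37C and loaded with CCF4-AM for 2 h.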
# [15] = TOX21_p53_BLA_p3_viability: Viability Assessment in the Tox21 HCT-116 p53 Agonism Beta-lactamase Assay, Phase 3 (AID 2283593; active = hit-call score of the fitted dose curve at least 0.9, where 1 is the maximum;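 also: cells exposed to compound for 16 h before reading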)
# In short: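 HCT116 cells, 4000/well, dosed 5 h after plating by pin transfer (217-fold dilution from DMSO stock) and incubated 16 h at 37C, 5% CO2. Viability read as ATP luminescence with CellTiter-Glo after 30 min at room temperature.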
# [16] = biological target: Cellular tumor antigen p53 (Homo sapiens) (UniProt P04637); experiment: TOX21_p53_BLA_p3_ratio: Tox21 HCT-116 p53 Agonism Beta-lactamase Assay, Ratio, Phase 3 (AID 2283596; active = hit-call score of the fitted dose curve at least 0.9, where 1 is the maximum)
# In short: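 Cells were seeded at 4000/well, rested 5 h at 37C, then dosed with DMSO compound solutions (217-fold dilution) for 16 h. CCF4-AM substrate was loaded for 2 h at room temperature, and the 460/530 nm emission ratio was fitted for gain of signal versus DMSO.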
# [17] = TOX21_p53_BLA_p4_viability: Viability Assessment in the Tox21 HCT-116 p53 Agonism Beta-lactamase Assay, Phase 4 (AID 2283597; active = hit-call score of the fitted dose curve at least 0.9, where 1 is the maximum;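 also: hits lower the luminescence signal meaning cytotoxicity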)
# In short: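 In this multiplexed secondary endpoint, HCT116 cells (4000 per well, compound at 5 h, 16 h treatment) received CellTiter-Glo after the beta-lactamase read. Luminescence after 30 min RT reflects ATP, and falling signal marks cytotoxicity.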
# [18] = ATG_XTT_Cytotoxicity: Cytotoxicity Assessment in the Attagene TRANS-FACTORIAL HepG2 Assay (AID 2283584; active = hit-call score of the fitted dose curve at least 0.9, where 1 is the maximum)
# In short: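 24 h chemical exposure of reporter-transfected HepG2; XTT signal loss vs DMSO indicates cytotoxicity.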
# Cellular tumor antigen p53 (Homo sapiens), sequence (P04637 whole entry, looked up): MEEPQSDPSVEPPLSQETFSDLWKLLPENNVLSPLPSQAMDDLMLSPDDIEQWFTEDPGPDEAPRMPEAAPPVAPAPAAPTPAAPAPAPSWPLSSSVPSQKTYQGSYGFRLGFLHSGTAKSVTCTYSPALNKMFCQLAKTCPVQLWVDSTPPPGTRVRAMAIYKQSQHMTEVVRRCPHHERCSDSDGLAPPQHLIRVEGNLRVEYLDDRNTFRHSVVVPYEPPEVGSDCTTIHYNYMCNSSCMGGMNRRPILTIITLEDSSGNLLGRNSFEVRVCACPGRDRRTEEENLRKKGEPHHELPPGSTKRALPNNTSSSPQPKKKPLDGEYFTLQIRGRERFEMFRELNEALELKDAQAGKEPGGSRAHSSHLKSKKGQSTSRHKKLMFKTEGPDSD
compound,measurement,setting,value
c1ccc2c(c1)Cc1ccccc1-2,outcome,[1],inactive
same,outcome,[2],inactive
same,outcome,[3],inactive
same,outcome,[4],inactive
same,outcome,[5],inactive
same,outcome,[6],inactive
same,outcome,[7],inactive
same,outcome,[8],inactive
same,outcome,[9],inactive
same,outcome,[10],inactive
same,outcome,[11],inactive
same,outcome,[12],inactive
same,outcome,[13],inactive
same,outcome,[14],inactive
same,outcome,[15],inactive
same,outcome,[16],inactive
same,outcome,[17],inactive
Cc1ccc(S(=O)(=O)O)c(C)c1,outcome,[18],inactive
same,outcome,[14],inactive
same,outcome,[15],inactive
same,outcome,[17],inactive
CC(=O)CC(C)(C)O,outcome,[1],inactive
same,outcome,[2],inactive
same,outcome,[3],inactive
same,outcome,[4],inactive
same,outcome,[5],inactive
same,outcome,[6],inactive
same,outcome,[7],inactive
same,outcome,[8],inactive
same,outcome,[9],inactive
same,outcome,[10],inactive
same,outcome,[11],inactive
same,outcome,[12],inactive
same,outcome,[18],inactive
same,outcome,[13],inactive
same,outcome,[14],inactive
same,outcome,[15],inactive
COC(=O)CCCCC(=O)OC,outcome,[2],inactive
same,outcome,[3],inactive
same,outcome,[4],inactive
same,outcome,[5],inactive
same,outcome,[6],inactive
same,outcome,[7],inactive
same,outcome,[8],inactive
same,outcome,[9],inactive
same,outcome,[10],inactive
same,outcome,[11],inactive
same,outcome,[12],inactive
same,outcome,[18],inactive
same,outcome,[13],inactive
same,outcome,[14],inactive
same,outcome,[15],inactive
same,outcome,[16],inactive
same,outcome,[17],inactive
CC1=C(/C=C/C(C)=C/C=C/C(C)=C/C(=O)O)C(C)(C)CCC1,AC50,[1],1.09 µM (active)
same,AC50,[2],11.5 µM (active)
same,AC50,[3],0.812 µM (active)
same,outcome,[4],inactive
same,outcome,[5],inactive
same,outcome,[6],inactive
same,outcome,[7],inactive
same,outcome,[8],inactive
same,AC50,[9],13 µM (active)
same,AC50,[10],16.9 µM (active)
same,outcome,[11],inactive
same,outcome,[12],inactive
same,outcome,[18],inactive
same,outcome,[14],inactive
same,AC50,[15],47.8 µM (active)
same,outcome,[15],inactive
CCCOC(=O)c1ccc(O)cc1,outcome,[1],inactive
same,outcome,[2],inactive
same,outcome,[3],inactive
same,outcome,[4],inactive
same,outcome,[5],inactive
same,AC50,[6],0.779 µM (active)
same,outcome,[7],inactive
same,outcome,[8],inactive
same,outcome,[9],inactive
same,outcome,[10],inactive
same,outcome,[11],inactive
same,outcome,[12],inactive
same,outcome,[18],inactive
same,outcome,[13],inactive
same,outcome,[14],inactive
same,outcome,[15],inactive
same,outcome,[17],inactive
CC(C)(C)CC(C)(C)c1ccc(O)c(-n2nc3ccccc3n2)c1,outcome,[1],inactive
same,outcome,[2],inactive
same,outcome,[3],inactive
same,outcome,[4],inactive
same,outcome,[5],inactive
same,outcome,[6],inactive
same,AC50,[7],77.9 µM (active)
same,outcome,[8],inactive
same,AC50,[9],17.4 µM (active)
same,outcome,[10],inactive
same,outcome,[11],inactive
same,outcome,[12],inactive
same,outcome,[18],inactive
same,outcome,[13],inactive
same,outcome,[14],inactive
same,AC50,[15],38.6 µM (active)
same,outcome,[15],inactive
same,outcome,[16],inactive
same,outcome,[17],inactive
CCCCCCCCCCCCCCCS(=O)(=O)Oc1ccccc1,outcome,[1],inactive
same,outcome,[2],inactive
same,outcome,[3],inactive
same,outcome,[4],inactive
same,outcome,[5],inactive
same,outcome,[6],inactive
same,outcome,[7],inactive
same,outcome,[8],inactive
same,AC50,[9],8.01 µM (active)
same,outcome,[10],inactive
same,outcome,[11],inactive
same,outcome,[12],inactive
same,outcome,[18],inactive
same,outcome,[13],inactive
same,outcome,[14],inactive
same,outcome,[15],inactive
same,outcome,[17],inactive
